Bioassay records as filed in PubChem.
SW480 rereplic = induces DNA re-replication in SW480 colon adenocarcinoma cells; 340,000 tested, 1.8% active; AID 624297; SW480 DNA re-replication, Hoechst DNA content imaging, 48 h; Potency, µM (series often up to 46.1 µM), for inactives: at the top dose re-replication activation, usual class: activators; further: % of control where 0% means no effect; nearly all actives have a fitted effect of over 55% in size
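Compounds, transferred as 23 nL by pin tool, were incubated with cells for 48 hr; DNA content per nucleus was then quantified by Hoechst staining and fluorescence plate imaging.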
MCF10A rereplic = DNA re-replication induction in MCF 10a cells | MCF 10A DNA re-replication, Hoechst nuclear intensity, 48 h | Potency, µM (titrated, usually from 46.1 µM), without a hit: at the top dose activity, positive = re-replication, hits mostly activators | 350,000 tested, 2.9% active | AID 624296; further: % of control where 0% means no effect; nearly all actives have a fitted effect of over 50% in size
HT1080-NT tox = kills 2HG-producing HT-1080-NT fibrosarcoma cells; Potency, µM (series often up to 46.1 µM), without a hit: at the highest dose activity, negative = less viability, most hits filed as cytotoxic; 360,000 tested, 1.6% active; HT-1080-NT fibrosarcoma viability, CellTiter-Glo ATP luminescence, 48 h;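 further: NT is the 2HG producing partner of a matched IDH1 knockdown line; 0% = DMSO-treated cells and -100% = media-only wells without cells; nearly all actives have a fitted effect of over 55% in size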
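HT-1080-NT; 750 cells/well; 5% FBS RPMI; 48 h compound, 37 degrees C; CellTiter-Glo luminescence; curve fitting and curve-class assignment.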
KB-V1 cytotox = kills drug-selected multidrug resistant KB-V1 cells | KB-V1 MDR cells viability, CellTiter-Glo, 72 h | Potency, µM (series often up to 46.1 µM), most hits filed as cytotoxic | 400,000 tested, 3.4% active | AID 1347076; further: on the % scale 0 is the no-effect control and ±100 the full control effect; nearly all actives have a fitted effect of over 60% in size
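Cytotoxicity via CellTiter-Glo luminescence after 72 h compound exposure at 37 degrees C. Cells: drug-selected KB-V1 line, DMEM phenol-red free plus 10% FBS. Compounds tested at multiple concentrations; normalized data fitted to concentration-effect curves.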
KB-3-1 tox = KB-3-1 parental cell cytotoxicity; Potency, µM (top dose mostly 46.1 µM), most hits filed as cytotoxic; KB-3-1 viability, CellTiter-Glo ATP luminescence, 72 h; AID 1347075; 400,000 tested, 1.4% active; further: on the % scale 0 is the no-effect control and ±100 the full control effect; nearly all actives have a fitted effect of over 60% in size
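Parental KB-3-1 adenocarcinoma cells in phenol-red-free DMEM with 10% FBS were pin-treated with compounds at several concentrations, incubated 72 h at 37 °C, and viability read by CellTiter-Glo luminescence; concentration-effect curves were fitted after normalization.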
HT1080 IDH1KD tx = HT-1080 IDH1 knockdown cell toxicity (counter line); HT-1080 IDH1 knockdown viability, ATP luminescence, 48 h; Potency, µM (top dose mostly 46.1 µM), for the others: at the highest dose activity, negative = toxicity, usual class: cytotoxic; 360,000 tested, 2% active;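 further: 0% = DMSO wells and -100% = cell-free medium wells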
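Cytotoxicity counter-line: IDH1KD HT-1080, 48 h, CellTiter-Glo. Curves classed by r2, magnitude and activity.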
* marks the source's active call; other numbers are inactive results; i = inactive; u = inconclusive; x = no result shown. An excerpt weighted towards active compounds, which were near 7.9% of everything screened. The call rests on the fitted dose curve; in most records, active means well fitted curve in the direction sought with a large enough effect; inconclusive means small, poorly fitted or top-dose-only effect, or another doubt; inactive means no such curve, though single readings can be large; an effect the other way counts as inactive or inconclusive. Potency means the concentration at half of the fitted maximal effect.

SMILES | SW480 rereplic | MCF10A rereplic | HT1080-NT tox | KB-V1 cytotox | KB-3-1 tox | HT1080 IDH1KD tx
O=C(c1ccccc1)N1CCN(C(=O)c2ccncc2)CC1 | -4% | 0% | 9% | i | i | 0%
COC(=O)C(NNc1ccc(F)cc1)(NC(=O)c1ccccc1)C(F)(F)F (centres undefined) | -6% | 0% | -10% | 18µM* | i | -18%
O=C1NC[C@H](c2ccccc2)OC(=O)[C@@H](Cc2ccc(F)cc2)CC/C=C/C[C@H]1CC(=O)N(CCO)Cc1ccccc1 | u | u | 23µM* | u | u | x
CCn1nnc(NC(=O)C(C)Oc2ccc(Cl)cc2Cl)n1 (centres undefined) | -10% | 1% | -16% | 18µM* | i | -4%
Cc1c(C=O)ccc(N(C)C)c1C | x | x | x | i | u | x
COc1cc(C(=O)Nc2ccc(-c3nc4cc(C)c(C)cc4o3)cc2)cc(OC)c1OC | x | x | x | i | i | x
COc1cccc2c1OCC(C(=O)O)C2 (centres undefined) | -9% | -3% | 11% | i | i | u
CC(=O)Nc1ccc(NC(=O)CCc2nc3ccccc3c(=O)[nH]2)cc1 | -4% | -4% | 11% | i | i | 19%
O=C(NCC(c1cccs1)N1CCOCC1)c1ccccc1NS(=O)(=O)c1ccc(Cl)cc1 (centres undefined) | 0% | u | u | 12µM* | u | -30%
CN(C)C(=O)C#Cc1ccccc1 | -11% | -4% | 16% | i | i | 25%
Cc1ccc(C)c(Oc2cc(NC(=O)CCCn3nc(C)c([N+](=O)[O-])c3C)cc([N+](=O)[O-])c2)c1 | u | u | 16µM* | 10µM* | u | u
COCCCN=C1NN=C(c2cc(C)n(-c3ccccc3)c2C)CS1 | u | u | 7% | i | i | 13%
COc1ccc2nc3c(cc2c1)c(NC(=O)C1CCCO1)nn3CC(C)C (centres undefined) | u | 7% | -8% | i | i | 0%
Nc1ccc2nn(-c3ccc(F)cc3)nc2c1 | u | 18µM* | 2% | i | i | 3%
C[C@@H]1CN(Cc2nnnn2CC(=O)NCCCn2cccn2)C[C@H](C)O1 | x | x | 5% | i | i | -3%
O=S(c1cc(Cl)cc(Cl)c1O)c1cc(Cl)cc(Cl)c1O | 0% | 13µM* | u | u | u | u
COc1ccccc1NC(=O)C(=O)c1cc(C)n(-c2cc(C)cc(C)c2)c1C | x | x | x | i | i | x
CC(=O)c1ccc(NC(=O)Cn2cnc3nc4c(cc3c2=O)CC(C)CC4)cc1 (centres undefined) | x | x | x | u | i | x
Cc1ccc2cccc(Oc3ccc([N+](=O)[O-])cc3[N+](=O)[O-])c2n1 | -2% | 6% | 0% | u | i | 0%
COc1ccc2c(c1)c(=O)c(C(=O)c1ccc(F)cc1)cn2CC(=O)Nc1ccc2c(c1)OCO2 | x | x | x | i | i | x
CC(=O)Nc1cccc(NC(=O)Cc2cccs2)c1 | 3% | 1% | -3% | i | i | 0%
CC(=O)NC(c1cccc(F)c1)c1nc(-c2cnn(C)c2)cs1 (centres undefined) | x | x | u | i | i | 19%
CCCc1nc2ccccc2c(C(=O)OCC(=O)NCc2ccco2)c1CC | -7% | 18% | -5% | 5.8µM* | i | -23%
COc1cc(C(=O)N2CCN(c3ccccc3)CC2)c2ccccc2n1 | 10µM* | u | u | u | 0.58µM* | 0.52µM*
CC(=O)OCC1=C(C(=O)O)N2C(=O)[C@@H](NC(=O)Cc3ccccc3)[C@H]2SC1 | -6% | 10% | -11% | i | i | 7%
CC1CCCC(C)N1CC(O)COC1CCC(C(C)(C)C)CC1 (centres undefined) | u | u | -17% | i | i | -28%
CCN(CC)C(=O)CSc1nnc2nnc3cc(OC)ccc3n12 | u | 3% | 13µM* | u | u | u
